# Laboratory results taken from article PMC4552634, “A New Set of Chemical Starting Points with Plasmodium falciparum Transmission-Blocking Potential for Antimalarial Drug Discovery” (PLoS ONE, 2015).
# Screen size: about 13,000 compounds; about 3,200 (25%) showed an effect of 50% or more. This is one part of the list.
# System: P. falciparum stage V gametocytes
# Set-up: BacTiter-Glo ATP luminescence viability of purified stage V gametocytes in 384-well plates, per cent inhibition versus DMSO
# Conditions: 48 h, 5 µM; inhibitor
row,SMILES,% Inhibition
1,CCOc1cc(Br)c(C(C)NC(=O)c2cccc(OC)c2)cc1OCC (stereo not drawn) [TCMDC-123742],47.1%
2,COc1ccc(C(=C(C)CC(C)C(=O)O)c2ccccc2)cc1 (stereo not drawn) [TCMDC-131745],-8.546%
3,Cc1ccc(NC(=O)c2cccc(C#N)c2)cc1-c1ccc(C(=O)Nc2ccncc2)cc1 [TCMDC-133697],-8.671%
4,CC(C)C[C@H](NC(=O)[C@H](Cc1ccccc1)N(C[C@H](Cc1ccccc1)NC(=O)OC(C)(C)C)C(=O)C(F)(F)F)C(=O)NC1CCN(Cc2ccccc2)CC1 [TCMDC-132059],-19.61%
5,CCCN1CCN(CCCNC(=O)c2cc3c(Cl)nc4ccc(C)cc4c3s2)CC1 [TCMDC-124441],16.62%
6,COc1nc2c(CCN3CC[C@H](NCc4cc(C#N)c5c(c4)CCO5)[C@H](O)C3)ccnc2cc1F [TCMDC-135969],-20.52%
7,O=C(/C=C/c1cccc(C(F)(F)F)c1)NCCCCCN1CCC(c2c[nH]c3ccccc23)CC1 [TCMDC-139212],-27.28%
8,CCn1c(C)c(C)c2cc(C(=O)Nc3ccon3)ccc21 [TCMDC-124915],28.52%
9,O=S(=O)(NCCN1CCCC1)c1cccc(-c2ccc(CNCc3ccccc3)cc2)c1 [TCMDC-132240],108.6%
10,CCCCCN1CCC(CNS(=O)(=O)c2ccc(C(=O)Nc3cccc(C(F)(F)F)c3)cc2)CC1 [TCMDC-132775],-3.109%
11,COc1ccc(CNCCc2cccs2)cc1-c1ccc(OC)c(S(=O)(=O)NCCN2CCCC2)c1 [TCMDC-132476],71.75%
12,CCC(Nc1noc(-c2c(-c3ccccc3)noc2C)n1)c1ccccc1 (stereo not drawn) [TCMDC-134200],3.321%
13,O=C(/C=C/c1ccc(Cl)cc1)NCCCCCN1CCCC(C(=O)Nc2ccc(Cl)cc2)C1 (stereo not drawn) [TCMDC-136117],4.842%
14,CCc1cn(C)c2c(N3CCCC3=O)cc(C(=O)N[C@@H](Cc3ccccc3)[C@H](O)CNC(C)(C)c3cccc(C(F)(F)F)c3)cc12 [TCMDC-135197],87.86%
15,CC(C)NCc1ccc(-c2cccc(NC(=O)c3ccc(Cl)cc3)c2)cc1 [TCMDC-132629],-59.93%
16,Cc1cccc2[nH]c(-c3cccc(-c4cccc(NC(=O)Nc5ccsc5)c4)c3)nc12 [TCMDC-133213],-5.013%
17,COc1ccc(NC(=O)Nc2ccc(-c3ccc(-c4nc5ccccc5[nH]4)cc3)cc2)cc1 [TCMDC-133248],-24.62%
18,CCOC(=O)c1ccc(NC(=O)N[C@H]2CCN(CCCCCNC(=O)/C=C/c3ccc(Cl)c(Cl)c3)C2)cc1 [TCMDC-139511],97.51%
19,CCCCCCCCc1c(C)[nH]c(C)c(C#N)c1=O [TCMDC-137431],44.76%
20,O=S(=O)(c1cccc(Cl)c1F)N(CCC(O)(C(F)(F)F)C(F)(F)F)Cc1cccc(O)c1 [TCMDC-133479],57.98%
21,CCCCCC(C)c1cc(O)c2c(c1)OC(C)(C)C=C2C1=CCN(Cc2ccccc2)CC1 (stereo not drawn) [TCMDC-131350],-56.28%
22,O=C(CCCCCNC(=O)c1ccc(O)c(-c2ccc(Cl)c(Cl)c2)c1)NC1CCCCCC1 [TCMDC-140842],-20.8%

row,SMILES,% Inhibition
1,CC1=C(C(=O)Nc2cc3cn[nH]c3cc2F)C(c2ccc(Cl)c(NS(C)(=O)=O)c2)CC(=O)N1 (stereo not drawn) [TCMDC-136204],27.6%
2,CCCCCCCN1CC[C@@H](CCCc2ccnc3ccc(OCCN4CCOCC4)cc23)[C@@H](CC)C1 [TCMDC-139815],43.2%
3,CC(C)(Oc1c(C2CCN(CCCCNC(=O)c3ccc(-c4ccc(C#N)cc4)cc3)CC2)ccc2c1CCCC2)C(N)=O [TCMDC-134828],39.17%
4,O=C(CCc1cnc[nH]1)Nc1cccc(-c2cccc(-c3nc4ccc(C(F)(F)F)cc4[nH]3)c2)c1 [TCMDC-132157],-1.759%
5,CCCNCc1ccc(-c2ccc(CN(CCOC)C(=O)c3ccco3)cc2)nc1 [TCMDC-141535],89.84%
6,O=C(COc1cnc2ccccc2n1)Nc1ccccc1Sc1ccc(Cl)cc1 [TCMDC-124892],99.33%
7,CN(CCN)Cc1cccc(-c2cccc(-c3nc4ccc(F)cc4[nH]3)c2)c1 [TCMDC-132822],48.31%
8,COc1cccc(-n2ncc3c(N/N=C/c4ccc(CN(C)CCN(C)C)cc4)ncnc32)c1 [TCMDC-138728],20.85%
9,CCN1CCCC(Nc2ccnc3cc4ccccc4cc23)C1 (stereo not drawn) [TCMDC-123499],94.14%
10,COc1cc(Cc2cnc(N)nc2N)ccc1OCc1ccc(-c2ccccc2C#N)cc1 [TCMDC-138638],-1.728%
11,COc1ccc2ncc(F)c(CCN3CC[C@@H](CNCc4cc5c(cn4)OCS5)C3)c2n1 [TCMDC-135643],33.53%
12,CS(=O)(=O)N1CC2(CCN(CCC(NC(=O)NCc3ccccc3Cl)c3ccc(Cl)c(Cl)c3)CC2)c2ccccc21 (stereo not drawn) [TCMDC-141768],10.44%
13,CC(Cc1ccc(Cl)cc1)Nc1nc(NC2CCCC2)nc(N2CCC(C#N)(c3ccccc3)CC2)n1 (stereo not drawn) [TCMDC-139928],-79.71%
14,Clc1cc(Cl)cc(Nc2ccnc(Nc3cc(Cl)cc(Cl)c3)n2)c1 [TCMDC-134277],-19.19%
15,CCc1c[nH]c2c(N3CCCCC3=O)cc(C(=O)N[C@@H](Cc3ccccc3)[C@H](O)CNCc3cccc(OC)c3)cc12 [TCMDC-134156],3.442%
16,N#Cc1ccc(CN2CCC(Oc3ccc(NC(=O)c4cccs4)cc3)C2)cc1 (stereo not drawn) [TCMDC-133959],8.963%
17,COc1cc2ccccc2c(CON2C(N)=NC(N)=NC2(C)C)c1OC [TCMDC-131792],17.71%
18,COCCOc1nc(N)nc2ncc(Cc3cc(OC)ccc3OC)c(C)c12 [TCMDC-137754],36.3%
19,Cc1ccc(C)c2sc(N(CCCn3ccnc3)C(=O)C=Cc3cccs3)nc12 [TCMDC-124923],12.01%
20,O=C1c2ccccc2CN1CCCN1CCC(Oc2ccc(F)cc2)CC1 [TCMDC-141252],-41.1%
21,COc1ccc2nc3cc(Cl)ccc3c(Nc3ccc(O)c(CN4CC5CCC(CC5)C4)c3)c2c1.Cl [TCMDC-142013],-78.53%
22,Cc1cc(N[C@@H](Cc2ccccc2)C(=O)NCCCOC(C)C)nc(NCC2CCCCC2)n1 [TCMDC-134931],30.55%

row,SMILES,% Inhibition
1,N#Cc1ccc(NC2(C(=O)N3CCN(c4cccc(Cl)c4)CC3)CC2)c2ccccc12 [TCMDC-136618],-25.2%
2,COc1ccc(-c2c(-c3ccc(OCc4ccccc4)cc3O)n[nH]c2C(F)(F)F)cc1 [TCMDC-124771],-11.85%
3,Nc1c2ccccc2nc2ccc(Cl)cc12 [TCMDC-132029],93.03%
4,N#Cc1ccc(-c2ccc(C(=O)NCC3CCN(CCN4CCC(c5ccc6c(c5OCC(N)=O)CCCC6)CC4)CC3)cc2)cc1 [TCMDC-134563],103.8%
5,Cc1ccc(Nc2nc3cc(Nc4ccnc(Nc5ccc(CS(C)(=O)=O)cc5)n4)ccc3o2)cc1 [TCMDC-141799],11.69%
6,CC=CC1CCNC(C(O)c2ccnc3ccc(OC)cc23)C1 (stereo not drawn) [TCMDC-132000],38.01%
7,Cn1cncc1C(=O)Nc1cccc(-c2ccc(-c3nc4ccc(F)cc4[nH]3)cc2)c1 [TCMDC-137059],-26.92%
8,Cc1cccc2nc(-c3ccc(-c4cccc(CN5CCCC(N)C5)c4)s3)[nH]c12.O=C(O)C(F)(F)F (stereo not drawn) [TCMDC-133874],63.62%
9,NC1CCN(Cc2ccc(-c3ccc(-c4nc5ccccc5[nH]4)s3)cc2)C1 (stereo not drawn) [TCMDC-133847],76.03%
10,CCN(CC)CCCC(C)N=C(Nc1ccc(C#N)cc1O)Nc1ccccc1Br (stereo not drawn) [TCMDC-140130],34.96%
11,COc1cc2c(cc1OC)C(C(=O)c1ccccc1)=NCC2.Cl [TCMDC-141993],35.87%
12,Cc1noc(C)c1-c1ccc2c(Nc3ccccc3C(C)(C)C)c(C(=O)NC3CCCC3)cnc2c1.Cl [TCMDC-136365],-46.26%
13,CCCc1cnc2nc(N)nc(N)c2c1C [TCMDC-138066],12.33%
14,O=C(NCCc1ccccc1)[C@H](Cc1ccccc1)Nc1ccnc(NCC2CCCCC2)n1 [TCMDC-134711],29.07%
15,Cc1nc(-c2nc(NCCc3cnccn3)ncc2-c2ccsc2)sc1C [TCMDC-125363],69.56%
16,O=C(Nc1ccc2nc(-c3ccc4nc(NC(=O)C5CCCCC5)sc4c3)[nH]c2c1)C1CCCCC1 [TCMDC-125768],-44.12%
17,COc1ccc(S(=O)(=O)N2CCC3(CC2)OCC(=O)NC3c2ccc(Cl)c(Cl)c2)cc1 (stereo not drawn) [TCMDC-133797],8.685%
18,CCOc1cc(-c2nnc3[nH]c(=O)n(C)c(=O)c3n2)ccc1OC(C)C [TCMDC-124558],-22.82%
19,Cc1cc(-c2ccc3c(c2)CCN(CCC2CCC(NC(=O)/C=C/c4ccc(F)cc4)CC2)CC3)on1 (stereo not drawn) [TCMDC-139926],-90.16%
20,CCN1CCN(Cc2ccc3nc(-c4cc(C)n(Cc5cc(Cl)ccc5OCc5ccccc5)n4)[nH]c3c2)CC1 [TCMDC-136884],23.91%
21,CC(CN(C)C)C(=O)Nc1ccc(-c2cccc(-c3nc4ccccc4[nH]3)c2)cc1 (stereo not drawn) [TCMDC-137099],-5.672%
22,COC(=O)c1noc(C)c1I [TCMDC-131678],-0.6747%
